38 compounds from PubChem BioAssay (NCI) can be followed below.

The nature of assay [1]: NCI Yeast Anticancer Drug Screen. Data for the rad50 strain (AID 155).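 Further: 0% = growth of vehicle-only cultures of the same strain.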 To be noted: S. cerevisiae rad50 strain growth inhibition; at 50.0 µM; hits give high values. Put shortly:
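A DNA repair-deficient yeast mutant serves as the test organism; compound-induced growth inhibition is calculated against vehicle-treated cells.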

Assay [2] is described as follows: NCI Yeast Anticancer Drug Screen. Data for the mec2-1 strain (AID 157). The note with it: S. cerevisiae mec2-1 strain, at 50.0 µM, hits give high values. Put shortly:
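Yeast mec2-1 mutant treated with compound. Readout: growth inhibition vs vehicle controls.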

Assay [3] is described as follows: NCI Yeast Anticancer Drug Screen. Data for the sgs1 mgt1 strain (AID 161).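 Further: 0% = growth of cultures given vehicle only.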 To be noted: S. cerevisiae sgs1 mgt1 strain, at 50.0 µM, hits give high values. Put shortly: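 Mutant yeast exposed to compound; growth scored against vehicle-only wells.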
Assay [4] can be described thus: NCI Yeast Anticancer Drug Screen. Data for the cln2 rad14 strain (AID 165).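 Further: 0% = growth equal to vehicle treated cultures.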 The note with it: S. cerevisiae cln2 rad14 strain, at 50.0 µM, hits give high values. The procedure, abridged:
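cln2 rad14 yeast strain; compound exposure; growth inhibition read vs vehicle controls.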

A short description of assay [5]: NCI Yeast Anticancer Drug Screen. Data for the bub3 strain (AID 167). To be noted: S. cerevisiae bub3 mutant strain, at 50.0 µM, hits give high values. The procedure, abridged:
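Inhibition values come from growth of compound-treated mutant yeast normalised to vehicle-treated controls.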

Assay [6] is described as follows: NCI Yeast Anticancer Drug Screen. Data for the mlh1 rad18 strain (AID 175). The note with it: S. cerevisiae mlh1 rad18 strain growth inhibition; at 50.0 µM; hits give high values. Put shortly: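 Yeast w/ defined DNA-repair lesions; compound exposure; growth vs vehicle controls → % inhibition.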

The panel holds about 79,000 compounds, 15% with a hit somewhere; the sample as a whole holds those more often. A number with no mark means an inactive call. Calls of active or inactive are those of the source. No stated cut-off is given here; in the data, active means growth inhibition above about 70%; inactive means the rest.

For `CCOCc1cc(Cc2cc(COCC)c3cccnc3c2O)c(O)c2ncccc12`, the growth inhibition is 55.7% in assay [1]; 16.7% in assay [2]; 39.6% in assay [3]; 10.2% in assay [4]; 0.45% in assay [5]; 16.2% in assay [6].

`S=C(NCc1ccc(Cl)c(Cl)c1)Nc1ccccc1`: the growth inhibition in assay [1] was 98% (active); in assay [2] it was 99.2% (active); in assay [3], 99% (active); in assay [4], 98.2% (active); in assay [5] it was 97.3% (active); in assay [6], 98% (active).

Take `Cc1cc(=O)c(O)c(C)o1`: the growth inhibition is -1.4% in assay [1]; -2.9% in assay [2]; -3.4% in assay [3]; 2.5% in assay [4]; -0.05% in assay [5]; -1.7% in assay [6].

Consider `O=C(c1ccccc1)c1ccc2ccccc2c1C(=O)O`, for which the growth inhibition was -8.25% in assay [1]; 9.6% in assay [2]; 4.85% in assay [3]; -69.3% in assay [4]; -5.65% in assay [5]; -17% in assay [6].

Take `C/C(CC(=O)Nc1cccc(Cl)c1C)=N\NC(=O)c1ccncc1`: the growth inhibition was 6.05% in assay [1]; -2.3% in assay [2]; -6.2% in assay [3]; -2% in assay [4]; -0.5% in assay [5]; 0.95% in assay [6].

As for `CCOc1ccc(/C=C2\C=Nc3ccccc32)cc1`, the growth inhibition in assay [1] is -3.75%; in assay [2], -10.8%; in assay [3], 3.2%; in assay [4] it was 6.7%; in assay [5], 16.1%; in assay [6] it was -5.4%.

For `CCCc1cc(=O)n(CCCc2ccccc2)c(=O)n1CCCc1ccccc1`, the growth inhibition was 10.3% in assay [1]; -8.7% in assay [2]; -8.95% in assay [3]; -36.1% in assay [4]; -3.65% in assay [5]; 16% in assay [6].

`CN(Cc1cnc2nc(N)nc(N)c2n1)c1ccc(C(=O)NC(CCCCN)C(=O)O)cc1` (stereo not drawn): the growth inhibition in assay [1] was -0.05%; in assay [2], -9.4%; in assay [3] it was -0.05%; in assay [4] it was -15.8%; in assay [5], -2.05%; in assay [6], 30.9%.

In the case of `CCOC(=O)c1sc(N)nc1O`, the growth inhibition in assay [1] was -5.5%; in assay [2] it was -0.3%; in assay [3] it was -3.75%; in assay [4] it was 5.85%; in assay [5] it was 6.25%; in assay [6], -8.8%.

For the compound `Cc1ccc(/C=C/C(=O)c2sc(-n3nc(-c4ccccc4)cc3-c3ccccc3)nc2C)cc1`, the growth inhibition in assay [1] was -2.3%; in assay [2] it was -6.85%; in assay [3], -29.9%; in assay [4] it was 5.6%; in assay [5], 20.1%; in assay [6], -7.4%.

Turning to `NCC1(N2CCOCC2)C2CCCC21CNc1ccccc1` (stereo not drawn), the growth inhibition was -37.2% in assay [1]; -46.1% in assay [2]; -16% in assay [3]; -4.65% in assay [4]; -35.1% in assay [5]; -21% in assay [6].

`CC12CC(=O)OC(Cc3ccccc31)O2` (stereo not drawn): the growth inhibition in assay [1] is -50.4%; in assay [2], -27.1%; in assay [3] it was -51.7%; in assay [4], -1.25%; in assay [5], -63.6%; in assay [6], -40.5%.

With `c1ccc(-c2nc3c(N4CCOCC4)ncnc3o2)cc1`, the growth inhibition in assay [1] is -3.25%; in assay [2], -4.65%; in assay [3], 7.95%; in assay [4], -2.55%; in assay [5], -4.8%; in assay [6], 2.75%.

`O=C(c1ccco1)N(C(=S)N1CCN(c2ccccc2)CC1)c1ccccc1`: the growth inhibition in assay [1] is -79.7%; in assay [2] it was -24.4%; in assay [3] it was -35.5%; in assay [4], -4.4%; in assay [5], -18.1%; in assay [6] it was -35.2%.

With `CC(=O)O[C@H]1C(=O)[C@]2(C)[C@@H](OC(=O)OCCC(O)CO)C[C@H]3OC[C@@]3(OC(C)=O)[C@H]2[C@H](OC(=O)c2ccccc2)[C@]2(O)C[C@H](OC(=O)[C@H](O)[C@@H](NC(=O)c3ccccc3)c3ccccc3)C(C)=C1C2(C)C` (stereo partly drawn), the growth inhibition in assay [1] was 1.65%; in assay [2], -7.2%; in assay [3], 2.25%; in assay [4], 3.95%; in assay [5] it was -19.2%; in assay [6] it was -0.35%.

Take `O=[N+]([O-])c1ccc(Cc2ncnc3c2ncn3C2OC(CO)C(O)C2O)cc1` (stereo not drawn): the growth inhibition in assay [1] was 5.1%; in assay [2], -13.2%; in assay [3] it was -16.4%; in assay [4], -0.95%; in assay [5], 2.15%; in assay [6], -18.9%.

With `CCn1c(=O)c2[nH]c(-n3c(Cl)nc4c3c(=O)n(CC)c(=O)n4CC)nc2n(CC)c1=O`, the growth inhibition was 31.1% in assay [1]; 2.8% in assay [2]; 2.9% in assay [3]; 14.2% in assay [4]; -0.5% in assay [5]; 21.4% in assay [6].

As for `C=C(Cl)CSc1ncnc2nc[nH]c12`, the growth inhibition in assay [1] was 34.5%; in assay [2], 22.9%; in assay [3], 18.2%; in assay [4], 8.05%; in assay [5] it was 30.6%; in assay [6], 36.4%.

As to `CN1CCN(CCSC(=O)C(O)(c2ccccc2)C2CCCC2)CC1` (stereo not drawn), the growth inhibition in assay [1] was 17.1%; in assay [2] it was 16.6%; in assay [3], 7.35%; in assay [4] it was -17.2%; in assay [5] it was 4.6%; in assay [6], 24.8%.

Take `C=CCNC(=O)CN(CC(=O)OC)C1CCCCC1N(CC(=O)OC)CC(=O)OC` (stereo not drawn): the growth inhibition is -8.3% in assay [1]; -6.6% in assay [2]; -1.8% in assay [3]; 6.75% in assay [4]; 2% in assay [5]; 1.75% in assay [6].

In the case of `Brc1nccs1`, the growth inhibition was -21.9% in assay [1]; -21.4% in assay [2]; -13.2% in assay [3]; -11.1% in assay [4]; -9.05% in assay [5]; -27.1% in assay [6].

In the case of `CCCCSCCOC(=O)C1C2CCC(O2)C1C(=O)O` (stereo not drawn), the growth inhibition in assay [1] was 19.5%; in assay [2], -3.85%; in assay [3], 0.1%; in assay [4], 13.4%; in assay [5] it was -1.25%; in assay [6] it was 13.8%.

As for `C=CCOCn1ccc(N)nc1=O`, the growth inhibition in assay [1] was -3.3%; in assay [2], -0.55%; in assay [3], 1.8%; in assay [4], 7%; in assay [5] it was -6.05%; in assay [6] it was -2.95%.

For the compound `c1ccc(/N=C2\c3ccccc3CN2c2ccccn2)nc1`, the growth inhibition was -21.9% in assay [1]; 3.75% in assay [2]; -7.6% in assay [3]; -3.75% in assay [4]; 9% in assay [5]; -1.35% in assay [6].

On to `O=Nc1ccc(O)cc1O`, for which the growth inhibition in assay [1] is 16.9%; in assay [2] it was 2.5%; in assay [3], 1.15%; in assay [4], -38.6%; in assay [5] it was 33.3%; in assay [6], 19.1%.

Turning to `OC1C(O)C2CC1C1C2C2(Cl)CC1(Cl)C(Cl)=C2Cl` (stereo not drawn), the growth inhibition is 7.6% in assay [1]; -1.55% in assay [2]; 1.5% in assay [3]; -1.35% in assay [4]; -6.1% in assay [5]; 14.3% in assay [6].

Consider `CNC1NC(=O)c2ccccc2N1Cc1ccc(F)cc1` (stereo not drawn), for which the growth inhibition in assay [1] is 5.7%; in assay [2], 4.5%; in assay [3] it was -23.1%; in assay [4], -19.6%; in assay [5], -12.1%; in assay [6], -4.25%.

On to `Oc1ccc2ccccc2c1Br`, for which the growth inhibition in assay [1] is 45.9%; in assay [2], 55.5%; in assay [3], 40.2%; in assay [4], 26.1%; in assay [5] it was 44.2%; in assay [6], 35.6%.

In the case of `Cn1c(=O)[nH]c2c(-c3ccccc3)n[nH]c2c1=O`, the growth inhibition in assay [1] is 11.3%; in assay [2], -1.65%; in assay [3], 3.5%; in assay [4], -45.5%; in assay [5], 1.4%; in assay [6], 4.3%.

As for `CCOC(=O)c1cc(/C=C/C(C)=C/C(=O)OC)oc1C`, the growth inhibition in assay [1] was 6.85%; in assay [2] it was 1.4%; in assay [3], -0.45%; in assay [4] it was -13.3%; in assay [5], 5.4%; in assay [6] it was 1.25%.

Consider `C#CCSC(=N)N`, for which the growth inhibition is 5.4% in assay [1]; -6.9% in assay [2]; 8.9% in assay [3]; 5.2% in assay [4]; 8.8% in assay [5]; 5.75% in assay [6].

With `Cc1cc(C)c2ccc(NC(=O)CCC(=O)O)nc2n1`, the growth inhibition in assay [1] is -15.1%; in assay [2] it was -32.5%; in assay [3] it was 7.45%; in assay [4], 10.7%; in assay [5], -27.4%; in assay [6], -13.4%.

For the compound `O=C(Cc1nc2ccc(C(=O)c3ccccc3)cc2[nH]c1=O)C(=O)Nc1ccc(Br)cc1`, the growth inhibition in assay [1] is -27.6%; in assay [2] it was -28.9%; in assay [3], -2.65%; in assay [4], -9.4%; in assay [5], -3.3%; in assay [6], -3.7%.

In the case of `Cc1ccc(NC(=O)CCc2nnc3s/c(=C\c4cccc([N+](=O)[O-])c4)c(=O)n23)cc1`, the growth inhibition in assay [1] is -31.4%; in assay [2] it was -8.45%; in assay [3] it was -10.6%; in assay [4], 14%; in assay [5], 10.7%; in assay [6], 3.3%.

For `CC1=CN(c2ccccc2)S2=C1c1sc3c(c1N2c1ccc(Br)cc1)CCCC3` (stereo not drawn), the growth inhibition in assay [1] is 0.9%; in assay [2], -21.9%; in assay [3], -27.5%; in assay [4], 14.4%; in assay [5], 3.15%; in assay [6], -52.2%.

Turning to `O=C(NC(=O)c1ccccc1O)c1ccccc1`, the growth inhibition was -4.6% in assay [1]; 5.45% in assay [2]; -15.4% in assay [3]; -0.35% in assay [4]; -19.5% in assay [5]; -11.2% in assay [6].

Consider `NC(CSCc1ccccc1)P(=O)(O)O` (stereo not drawn), for which the growth inhibition in assay [1] was 8.35%; in assay [2] it was 0.55%; in assay [3] it was 0.2%; in assay [4] it was -7.45%; in assay [5] it was -2.45%; in assay [6] it was -1.55%.

`COc1cc(NC(=O)CCN2CCOCC2)c2ncccc2c1`: the growth inhibition was 41.6% in assay [1]; 3.6% in assay [2]; 12.8% in assay [3]; -29.4% in assay [4]; 18.9% in assay [5]; 43% in assay [6].
